Source: PubChem BioAssay
HDAC3 inh – HDAC3 deacetylase inhibitors, primary screen, biochemical, fluorescence, cell-free homogeneous; AID 2718, 2010; hit rate 0.15% among 320,000; inhibition, % at 8.3 µM; recombinant HDAC3, fluorogenic peptide/trypsin coupled; in the data active = inhibition above about 26%, passing the limit was not always enough; inconclusive = no clear call, values can overlap the other calls
GRK2 aptamer HTS – compounds blocking aptamer binding on GRK2 – biochemical, human GRK2, bead flow cytometry, HTS, primary screen; AID 488847, 2010; inhibition of aptamer binding, % at 10 µM; hit rate 0.59% among 330,000; Beta-adrenergic receptor kinase 1 (Homo sapiens), P25098; FAM-aptamer displacement from GRK2;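 active = inhibition of aptamer binding above 40%, roughly 3 SD of noise, on plates passing a quality check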;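 note: median bead fluorescence of bound FAM aptamer so fluorescent compounds give negative values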
Target sequence (P25098 whole entry, looked up): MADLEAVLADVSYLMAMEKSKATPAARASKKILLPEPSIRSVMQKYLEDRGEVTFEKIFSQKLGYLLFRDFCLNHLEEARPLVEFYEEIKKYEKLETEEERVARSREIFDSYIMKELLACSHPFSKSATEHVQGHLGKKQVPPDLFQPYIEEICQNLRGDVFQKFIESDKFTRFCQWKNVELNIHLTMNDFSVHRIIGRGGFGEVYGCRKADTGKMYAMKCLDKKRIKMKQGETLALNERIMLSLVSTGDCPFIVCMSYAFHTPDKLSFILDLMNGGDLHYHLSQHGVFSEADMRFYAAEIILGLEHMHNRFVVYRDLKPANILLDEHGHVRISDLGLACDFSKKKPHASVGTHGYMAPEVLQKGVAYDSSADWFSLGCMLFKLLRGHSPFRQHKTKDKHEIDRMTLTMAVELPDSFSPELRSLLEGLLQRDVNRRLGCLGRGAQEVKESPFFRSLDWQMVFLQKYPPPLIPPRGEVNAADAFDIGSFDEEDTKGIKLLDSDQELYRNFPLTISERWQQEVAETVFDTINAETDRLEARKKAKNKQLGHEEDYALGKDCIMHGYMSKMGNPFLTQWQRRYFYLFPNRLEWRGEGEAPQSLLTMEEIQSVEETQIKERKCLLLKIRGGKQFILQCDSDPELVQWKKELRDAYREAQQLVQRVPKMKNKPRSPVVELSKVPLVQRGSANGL
PKD1 inh – inhibitors of human PKD1 kinase, biochemical, fluorescence polarization; Serine/threonine-protein kinase D1 (Homo sapiens), Q15139; AID 797, 2007; inhibition, % (no concentration beside the values); hit rate 0.056% among 200,000; PKD1 kinase fluorescence polarization assay
VLA-4 inh – inhibition in human VLA-4 binding assay, primary screen, VLA-4 allosteric modulator project, MLPCN library, flow cytometry, VLA-4 expressing cells. ligand binding flow cytometry. Integrin alpha-4 (Homo sapiens), P13612. inhibition, % (about 7 µM as worked out from the volumes in the protocol). hit rate 0.2% among 330,000
LANA-H2B inh – blockers of LANA interaction with H2A/H2B – biochemical, FP readout, HTS, primary screen; inhibition, % (concentration not given with the values); Protein LANA1 (Human herpesvirus 8 type P (isolate GK18)), Q9QR71; AID 2629, 2010; cell-free LANA-H2A/H2B peptide, fluorescence polarization; hit rate 0.6% among 320,000; in the data active = inhibition mostly above about 10%, no sharp cut-off; inactive = mostly below about 6.7%
DSG3 Ab inh – inhibitors of pemphigus antibody binding to DSG3, primary screen, biochemical, bead-based, flow cytometry, scFv-GFP | Desmoglein-3 (Homo sapiens), P32926 | DSG3-coupled beads, scFv-anti-DSG3-GFP binding; stronger effect = lower value | binding (percent of control), % at 10 µM | hit rate 0.48% among 310,000 | AID 588358, 2011;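 active = binding more than 3 SD below its plate's average and above zero; inconclusive = below that plate limit but binding exactly zero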
VLA-4 mod pick – retest of VLA-4 allosteric modulators, confirmation, cell-based, cherry-picked plates, U937, HUTS-21 LIBS antibody; shares compounds with VLA-4 inh; U937 cells, HUTS-21 LIBS mAb binding, flow cytometry; LDV ligand present at threefold Kd; inhibition, % at 6.7 µM; hit rate 2% among 1,300; AID 2813, 2010; in the data active = inhibition above about 40%
A number is an active result; – = inactive; ? = inconclusive; · = not tested or not shown. Sampled rows, rich in hits. Any-hit rate of the full collection: about 1.8%. Cut-off read from the data, not from the text of the source, unless noted: active = inhibition above about 50%; inactive = the rest.

SMILES	HDAC3 inh	GRK2 aptamer HTS	PKD1 inh	VLA-4 inh	LANA-H2B inh	DSG3 Ab inh	VLA-4 mod pick
Cc1cc(NC(=O)CSc2ccc3nnc(-c4ccc(Cl)cc4)n3n2)no1	–	–	–	–	–	–	–
NS(=O)(=O)c1cccc(NC(=O)Nc2ccccc2)c1	–	–	·	–	–	–	–
O=C(CCCCC(=O)NCc1cccs1)NCc1cccs1	–	–	–	–	–	·	·
Fc1ccc(-n2nnc(-c3nccs3)n2)cc1	–	–	–	–	–	–	·
COc1cc(/C=C2/N=C(C3CCCCC3)OC2=O)cc(OC)c1OC	–	–	–	–	–	–	·
O=C(c1ccco1)N1CCN(C(=O)c2cc(-c3ccncc3)nc3ccc(Br)cc23)CC1	–	–	–	–	–	–	–
Cc1cc(C)c(S(N)(=O)=O)c(C)c1N(C)S(=O)(=O)c1ccccc1	–	–	–	–	–	–	·
O=C1NC(=S)S/C1=C\c1ccc(SCc2ccco2)o1	–	–	–	–	–	–	·
O=C(c1ccccc1)c1ccc2nc(N3CCN(C(=O)c4ccco4)CC3)c3nncn3c2c1	–	–	–	55	–	–	–
CCN(C(=O)CSc1nnc(-c2ccccc2OC)n1N)c1c(N)n(Cc2ccccc2)c(=O)[nH]c1=O	·	·	·	·	·	–	·
COc1cc(/C=C/c2noc(-c3ccccc3O)n2)cc(OC)c1OC	–	–	–	–	–	–	–
O=C(CN1CCC(n2nnc3cc(F)ccc32)CC1)N1CCCc2ccccc21	–	–	–	–	–	–	·
CC[C@@H]1C=C(C(=O)O)[C@H](c2cccc(C)c2)N1S(=O)(=O)c1ccc(C)cc1	·	–	·	–	·	–	–
Cc1ccc(NC(=O)COc2cccnc2[N+](=O)[O-])cc1S(=O)(=O)N1CCCCC1	–	–	–	–	–	·	·
CC(C)Oc1ccccc1C1CC(=O)Nc2cc3c(cc21)OCCO3 (stereo unspecified)	–	–	–	–	–	–	·
CCCNc1c(NS(=O)(=O)c2cccc(C#N)c2)c(=O)oc2ccccc12	–	–	·	–	–	–	·
CCC(CO)NCCNC(CC)CO (stereo unspecified)	–	–	–	50	–	–	–
COc1ccc2c(-c3ccc(OCCN4CCOCC4)cc3)c(-c3ccccc3OC)sc2c1	·	–	·	·	·	–	–
Cc1ccc(-c2nn3c(C)nnc3c3ccccc23)cc1S(=O)(=O)N1CCN(CCO)CC1	–	–	–	–	–	–	–
COc1ccc(Cc2nc3ccc(S(N)(=O)=O)cc3[nH]2)cc1OC	–	–	–	102	–	·	–
O=C(NC1CC1)C1CCN(Cc2cnn(-c3ccccc3)c2-n2cccc2)CC1	–	–	–	–	–	–	·
CCCCCCCCN1N=N[C@H]2[C@H]1[C@@H]1C[C@H]2N(C(=O)OC(C)(C)C)O1	·	–	·	·	·	–	·
CCCN(C1CCS(=O)(=O)C1)S(=O)(=O)c1cc(OC)ccc1OC (stereo unspecified)	–	–	·	–	–	–	·
Cc1c(NC(=O)CSc2nc(-c3ccco3)cc(C(F)(F)F)n2)c(=O)n(-c2ccccc2)n1C	–	–	–	93	–	–	–
Cc1ccc(S(=O)(=O)n2nc(OC(=O)c3cccc(F)c3)cc2N)cc1	–	–	·	–	–	·	·
SMILES	HDAC3 inh	GRK2 aptamer HTS	PKD1 inh	VLA-4 inh	LANA-H2B inh	DSG3 Ab inh	VLA-4 mod pick
CCOCCCNC(=O)/C(C#N)=C/c1cc(Br)c(O)c(Br)c1	·	·	·	·	·	–	–
CCC(CO)Nc1ccc(-c2nn(C)c(=O)c3ccccc23)cc1[N+](=O)[O-] (stereo unspecified)	–	–	–	–	–	–	·
O=CN1CCN(C(=O)c2cccc([N+](=O)[O-])c2)CC1	–	·	·	–	–	–	·
COC(=O)c1ccc(C2CC(=O)Nc3cc(OC)c(OC)c(OC)c32)cc1 (stereo unspecified)	–	–	–	–	–	·	–
O=C(O)C1(O)C[C@H](O)C(O)[C@@H](O)C1 (stereo partly specified)	–	–	·	50	–	–	–
Cc1ccc(-n2nnnc2CNC(=O)C(=O)c2c[nH]c3ccccc23)cc1C	·	·	·	·	·	–	·
Cc1cccc(C(=O)OCC(=O)N(C)CC(=O)Nc2ccc(Cl)c(C(F)(F)F)c2)c1	–	–	·	–	–	–	·
NC(=O)OCC(O)COc1ccc(Cl)cc1 (stereo unspecified)	–	–	·	57	–	·	–
CCC(=O)N(Cc1cc2ccccc2[nH]c1=O)c1ccccc1OC	–	·	·	–	–	–	·
S=C(NCCC(c1ccccc1)c1ccccc1)Nc1cccc(Cl)c1	–	–	–	93.4	–	–	–
CC(C)c1ccccc1-n1c(SCC(=O)N2CCc3ccccc3C2)nc2ccccc2c1=O	–	–	–	55	–	–	–
CC/C(O)=C1\C(=O)CC(c2ccccc2)CC1=NCCc1c(C)[nH]c2ccc(C)cc12 (stereo unspecified)	–	–	–	–	–	–	·
COc1ccc(S(=O)(=O)Nc2c(F)cccc2F)cc1	–	–	–	–	–	–	–
O=c1c2[nH]c3ccc(Br)cc3c2ncn1CCCn1ccnc1	–	–	–	–	–	–	–
CCOC(=O)c1[nH]c2ccccc2c1NC(C)=O	–	–	·	68	–	–	–
Cc1ccc2c(c1)N(CC(=O)NCC(C)c1ccccc1)C(=O)c1cccnc1O2 (stereo unspecified)	–	–	·	53	–	–	–
COC(=O)c1ccc(NC(=O)CN(c2ccc(C)cc2)S(=O)(=O)c2c(C)nn(C)c2C)cc1	–	–	–	–	–	–	–
CC1(C)C(C(=O)O)N2C(=O)C(NC(=O)Cc3ccccc3)C2S1=O (stereo unspecified)	–	–	·	59.0	–	–	–
CS(=O)(=O)c1cccc(C(=O)NCc2ccc(F)cc2)c1	–	–	–	93	–	–	–
COc1ccc(OC)c2sc(NC(=O)c3cccc(N4C(=O)CCC4=O)c3)nc12	–	–	·	65	–	·	–
